Assay results published in PubChem BioAssay (Tox21).
Results filed as inconclusive are left out. Active and inactive are the calls of the source. Unless noted, calls follow the shape of the dose curve; as a rule, active = well fitted curve in the direction sought with a large enough effect in the repeat runs; inconclusive = weak or mixed curves; inactive = no such curve, though single readings can be large; an effect the other way counts as inactive or inconclusive.

Key:
[1] = target: Aryl hydrocarbon receptor (Homo sapiens) (UniProt P35869); assay: qHTS assay to identify small molecule that activate the aryl hydrocarbon receptor (AhR) signaling pathway (AID 743085);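 also: HG2L7.5c1 human HepG2 liver cells with stably integrated DRE-driven firefly reporter; series mostly up to about 70 µM; nearly all actives have a fitted effect of over 15% in size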
Method in brief: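 AhR agonist activity is inferred from enhanced light output of a DRE-controlled firefly luciferase reporter in HepG2 cells, measured with ONE-Glo following 24 h treatment at 37C.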

[2] = qHTS assay to identify small molecule that activate the aryl hydrocarbon receptor (AhR) signaling pathway - cell viability counter screen (AID 743086);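 also: HepG2 liver cells carrying the AhR DRE luciferase reporter; series mostly up to about 70 µM; nearly all actives have a fitted effect of over 45% in size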
Method in brief: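 Cytotoxicity counter screen: CellTiter-Fluor signal (30 min, 37 C) in 4000 HepG2 cells/well carrying the DRE-luciferase reporter, following 24 h compound exposure at 37 C.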

[3] = target: Peroxisome proliferator-activated receptor gamma (Homo sapiens) (UniProt P37231); assay: qHTS assay to identify small molecule agonists of the peroxisome proliferator-activated receptor gamma (PPARg) signaling pathway (AID 743094; active = well fitted activation curve with a large enough effect in the signal ratio in the repeat runs, not every such curve was filed as active; the % refers to the signal ratio)
Method in brief: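 Quantitative HTS agonist mode: stable HEK293H line with UAS-beta-lactamase reporter under PPARg control, 17 h compound exposure at 37C, fluorescence after 1 h FRET substrate loading at room temperature.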

[4] = target: Peroxisome proliferator-activated receptor gamma (Homo sapiens) (UniProt P37231); assay: qHTS assay to identify small molecule antagonists of the peroxisome proliferator-activated receptor gamma (PPARg) signaling pathway (AID 743191; calls by dose curve; also: series mostly up to about 63 µM; nearly all actives have a fitted effect of over 30% in size)
Method in brief: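 Beta-lactamase reporter under UAS control in HEK293H PPARg-bla cells; compound treatment 17 h at 37C. Read-out: fluorescence intensity after 1 h room-temperature incubation with LiveBLAzer B/G FRET substrate.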

[5] = qHTS assay for small molecule agonists of the antioxidant response element (ARE) signaling pathway (AID 743202; active = well fitted activation curve with a large enough effect in the signal ratio in the repeat runs, not every such curve was filed as active; the % refers to the signal ratio)
Method in brief: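 An ARE-responsive beta-lactamase gene stably integrated in HepG2 cells serves as reporter. After 5 h plating and 16 h compound incubation at 37 C, fluorescence of the B/G FRET substrate was measured.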

[6] = qHTS assay for small molecule agonists of the antioxidant response element (ARE) signaling pathway - cell viability counter screen (AID 743203; calls by dose curve; also: nearly all actives have a fitted effect of over 55% in size)
Method in brief: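 Seeded at 2,000 cells/well, ARE-bla HepG2 cells were incubated 5 hrs before compound addition. After 16 hrs of treatment at 37C with 5% CO2, CellTiter-Glo reagent was added and luminescence read 30 min later.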

[7] = qHTS assay for small molecule activators of the heat shock response signaling pathway - cell viability counter screen (AID 743209); also: nearly all actives have a fitted effect of over 50% in size
Method in brief: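 First, HSE-bla HeLa cells were seeded at 1500 cells/well and kept overnight at 37 C. Next, compounds were pinned in and incubated 5 h. After the FRET substrate step, CellTiter-Glo was added and luminescence read 30 min later.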

[8] = qHTS assay for small molecule activators of the heat shock response signaling pathway (AID 743210; active = well fitted activation curve with a large enough effect in the signal ratio in the repeat runs, with a control signal flat, not every such curve was filed as active; the % refers to the signal ratio;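 also: HeLa cells with beta-lactamase reporter driven by heat shock elements; series mostly up to about 63 µM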)
Method in brief: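 In HSE-bla HeLa cells, 5 h compound incubation (37 C) precedes addition of LiveBLAzer B/G substrate; after 2.5 h at room temperature, fluorescence intensity indicates reporter induction.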

[9] = qHTS assay to identify small molecule agonists of the peroxisome proliferator-activated receptor delta (PPARd) signaling pathway - cell viability counter screen (AID 743211); also: nearly all actives have a fitted effect of over 55% in size
Method in brief: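 qHTS cell viability: PPARd-bla HEK293H; 17 h cpd, 37C; CellTiter-Glo, luminescence at 30 min RT.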

[10] = target: Peroxisome proliferator-activated receptor delta (Homo sapiens) (UniProt Q03181); assay: qHTS assay to identify small molecule agonists of the peroxisome proliferator-activated receptor delta (PPARd) signaling pathway (AID 743212; calls by dose curve)
Method in brief: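 HEK293H UAS-bla reporter cells, human PPARd system; compounds delivered in DMSO after 5 h plating, then at 37 C. Beta-lactamase FRET read, 2 h RT substrate step.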

[11] = qHTS assay to identify small molecule antagonists of the peroxisome proliferator-activated receptor delta (PPARd) signaling pathway - cell viability counter screen (AID 743213); also: nearly all actives have a fitted effect of over 50% in size
Method in brief: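 Agonist-stimulated (L165041, 300 nM final) HEK293H PPARd UAS-bla cells are exposed to compounds for 17 h at 37 C, and ATP-based luminescence (CellTiter-Glo) from the same wells reports cytotoxicity.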

[12] = target: Peroxisome proliferator-activated receptor delta (Homo sapiens) (UniProt Q03181); assay: qHTS assay to identify small molecule antagonists of the peroxisome proliferator-activated receptor delta (PPARd) signaling pathway (AID 743215; active = well fitted inhibition curve with a large enough effect in the signal ratio in the repeat runs, not every such curve was filed as active; the % refers to the signal ratio; also: series mostly up to about 62 µM)
Method in brief: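 Inhibition of L165041-driven (300 nM final) PPARd signaling is scored in HEK293H UAS-bla cells. Exposure lasts 17 h at 37 C; beta-lactamase activity is then read by FRET substrate fluorescence after 2 h at room temperature.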

[13] = target: Bile acid receptor (Homo sapiens) (UniProt Q96RI1); assay: qHTS assay to identify small molecule antagonists of the farnesoid-X-receptor (FXR) signaling pathway (AID 743217; active = well fitted inhibition curve with a large enough effect in the signal ratio in the repeat runs, not every such curve was filed as active; the % refers to the signal ratio)
Method in brief: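 Antagonist mode against 50 uM (final) chenodeoxycholic acid stimulation in FXR-bla HEK 293T cells, 16 h at 37 °C. Inhibition detected as reduced beta-lactamase activity via LiveBLAzer B/G FRET fluorescence after 2 h at room temperature.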

[14] = target: Bile acid receptor (Homo sapiens) (UniProt Q96RI1); assay: qHTS assay to identify small molecule agonists of the farnesoid-X-receptor (FXR) signaling pathway (AID 743220; active = well fitted activation curve with a large enough effect in the signal ratio in the repeat runs, not every such curve was filed as active; the % refers to the signal ratio)
Method in brief: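 Beta-lactamase reporter under UAS control in GeneBLAzer FXR HEK 293T cells (5000/well) measured with LiveBLAzer FRET substrate after 2 h at room temperature. Compound exposure lasted 16 h at 37C.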

[15] = qHTS assay to identify small molecule antagonists of the farnesoid-X-receptor (FXR) signaling pathway - cell viability counter screen (AID 743221; active = well fitted cell-killing curve with a large enough effect in the repeat runs, not every such curve was filed as active; also: nearly all actives have a fitted effect of over 50% in size)
Method in brief: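 After a 5 h settling period, FXR-bla HEK 293T cells receive compound and chenodeoxycholic acid (50 uM final) and incubate 16 h at 37 C; CellTiter-Glo luminescence, read after 30 min at room temperature, reports cell viability.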

[16] = target: Vitamin D3 receptor (Homo sapiens) (UniProt P11473); assay: qHTS assay to identify small molecule agonists of the vitamin D receptor (VDR) signaling pathway (AID 743222; calls by dose curve)
Method in brief: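 Quantitative HTS agonist-mode screen: compounds in DMSO were pin-transferred onto VDR-bla cells and incubated 16 h at 37C, 5% CO2. Reporter activity was detected with LiveBLAzer B/G FRET substrate after 2 h at room temperature.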

[17] = target: Vitamin D3 receptor (Homo sapiens) (UniProt P11473); assay: qHTS assay to identify small molecule antagonists of the vitamin D receptor (VDR) signaling pathway (AID 743223; active = well fitted inhibition curve with a large enough effect in the signal ratio in the repeat runs, not every such curve was filed as active; the % refers to the signal ratio)
Method in brief: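 Reporter line VDR-bla; stimulus 1alpha,25-(OH)2 vitamin D3, 3 nM final; compound co-addition, 16 h 37C/5% CO2; LiveBLAzer B/G substrate 2 h RT; fluorescence intensity.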

[18] = qHTS assay to identify small molecule agonists of the vitamin D receptor (VDR) signaling pathway - cell viability counter screen (AID 743224); also: series mostly up to about 63 µM; nearly all actives have a fitted effect of over 50% in size
Method in brief: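 Viability is measured in the same wells as the VDR-bla reporter assay: after 16 h compound treatment and 2 h substrate loading, CellTiter-Glo is added and luminescence read 30 min later.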

[19] = qHTS assay to identify small molecule antagonists of the peroxisome proliferator-activated receptor gamma (PPARg) signaling pathway - cell viability counter screen (AID 743194); also: nearly all actives have a fitted effect of over 55% in size
Method in brief: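 Viability was measured as CellTiter-Glo luminescence in GeneBLAzer PPARg UAS-bla HEK293H cells. These cells had been exposed 17 h at 37 C to compounds together with rosiglitazone at 50 nM final, with the beta-lactamase readout taken in the same wells.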

[20] = qHTS assay to identify small molecule agonists of the farnesoid-X-receptor (FXR) signaling pathway - cell viability counter screen (AID 743218); also: nearly all actives have a fitted effect of over 45% in size
Method in brief: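 Cytotoxicity counter-screen run in parallel, same wells: FXR-UAS-bla HEK 293T cells dosed 16 h at 37 C, viability read by CellTiter-Glo luminescence after 30 min at room temperature.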

Measured: Potency

Sequence of Peroxisome proliferator-activated receptor delta (Homo sapiens) (Q03181 whole entry, looked up): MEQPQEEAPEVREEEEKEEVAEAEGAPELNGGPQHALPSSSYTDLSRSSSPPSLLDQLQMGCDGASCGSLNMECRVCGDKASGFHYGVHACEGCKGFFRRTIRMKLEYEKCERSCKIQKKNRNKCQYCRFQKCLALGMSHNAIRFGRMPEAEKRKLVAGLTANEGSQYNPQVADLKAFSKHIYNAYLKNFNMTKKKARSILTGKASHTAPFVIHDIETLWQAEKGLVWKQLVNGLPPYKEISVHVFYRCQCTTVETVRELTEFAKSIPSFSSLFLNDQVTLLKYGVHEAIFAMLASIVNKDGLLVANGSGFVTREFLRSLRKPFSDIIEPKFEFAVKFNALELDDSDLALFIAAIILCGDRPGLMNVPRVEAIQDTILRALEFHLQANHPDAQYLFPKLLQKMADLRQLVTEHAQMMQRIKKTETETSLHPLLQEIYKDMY
Sequence of Vitamin D3 receptor (Homo sapiens) (P11473 whole entry, looked up): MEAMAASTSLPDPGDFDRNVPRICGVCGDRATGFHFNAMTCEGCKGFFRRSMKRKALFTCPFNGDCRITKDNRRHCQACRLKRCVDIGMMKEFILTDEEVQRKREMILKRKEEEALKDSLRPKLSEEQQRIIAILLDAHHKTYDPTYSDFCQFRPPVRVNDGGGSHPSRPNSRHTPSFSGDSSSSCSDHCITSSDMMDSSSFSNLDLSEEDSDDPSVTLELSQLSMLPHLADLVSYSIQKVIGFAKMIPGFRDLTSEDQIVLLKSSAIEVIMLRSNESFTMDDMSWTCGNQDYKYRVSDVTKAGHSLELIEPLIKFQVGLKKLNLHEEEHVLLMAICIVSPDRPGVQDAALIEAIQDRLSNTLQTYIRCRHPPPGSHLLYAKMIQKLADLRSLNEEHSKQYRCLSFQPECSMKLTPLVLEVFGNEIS
Sequence of Peroxisome proliferator-activated receptor gamma (Homo sapiens) (P37231 whole entry, looked up): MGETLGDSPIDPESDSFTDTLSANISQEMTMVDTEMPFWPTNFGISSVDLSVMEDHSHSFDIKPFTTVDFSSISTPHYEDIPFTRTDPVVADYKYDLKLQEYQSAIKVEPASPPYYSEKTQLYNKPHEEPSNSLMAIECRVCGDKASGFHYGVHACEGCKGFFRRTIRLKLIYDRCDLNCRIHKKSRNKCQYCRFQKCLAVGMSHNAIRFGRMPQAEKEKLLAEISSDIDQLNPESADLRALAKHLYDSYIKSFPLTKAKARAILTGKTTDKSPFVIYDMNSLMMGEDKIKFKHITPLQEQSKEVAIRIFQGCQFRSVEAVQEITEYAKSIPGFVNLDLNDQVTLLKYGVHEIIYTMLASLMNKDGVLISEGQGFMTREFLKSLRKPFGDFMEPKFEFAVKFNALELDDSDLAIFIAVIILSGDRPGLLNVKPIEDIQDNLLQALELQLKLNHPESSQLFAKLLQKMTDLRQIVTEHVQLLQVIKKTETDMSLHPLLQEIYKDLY
Sequence of Bile acid receptor (Homo sapiens) (Q96RI1 whole entry, looked up): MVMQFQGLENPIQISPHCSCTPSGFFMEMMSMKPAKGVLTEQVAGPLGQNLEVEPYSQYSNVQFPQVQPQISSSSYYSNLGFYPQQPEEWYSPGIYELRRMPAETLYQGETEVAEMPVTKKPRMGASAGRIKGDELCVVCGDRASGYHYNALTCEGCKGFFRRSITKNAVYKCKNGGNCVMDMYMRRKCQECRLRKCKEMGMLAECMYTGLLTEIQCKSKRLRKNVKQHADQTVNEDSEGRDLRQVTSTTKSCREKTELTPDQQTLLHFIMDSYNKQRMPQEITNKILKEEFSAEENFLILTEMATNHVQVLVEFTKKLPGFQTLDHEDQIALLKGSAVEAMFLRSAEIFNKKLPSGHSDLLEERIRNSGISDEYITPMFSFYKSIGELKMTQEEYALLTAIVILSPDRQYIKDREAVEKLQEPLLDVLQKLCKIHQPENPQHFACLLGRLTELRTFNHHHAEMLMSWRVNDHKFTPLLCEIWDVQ
Sequence of Aryl hydrocarbon receptor (Homo sapiens) (P35869 whole entry, looked up): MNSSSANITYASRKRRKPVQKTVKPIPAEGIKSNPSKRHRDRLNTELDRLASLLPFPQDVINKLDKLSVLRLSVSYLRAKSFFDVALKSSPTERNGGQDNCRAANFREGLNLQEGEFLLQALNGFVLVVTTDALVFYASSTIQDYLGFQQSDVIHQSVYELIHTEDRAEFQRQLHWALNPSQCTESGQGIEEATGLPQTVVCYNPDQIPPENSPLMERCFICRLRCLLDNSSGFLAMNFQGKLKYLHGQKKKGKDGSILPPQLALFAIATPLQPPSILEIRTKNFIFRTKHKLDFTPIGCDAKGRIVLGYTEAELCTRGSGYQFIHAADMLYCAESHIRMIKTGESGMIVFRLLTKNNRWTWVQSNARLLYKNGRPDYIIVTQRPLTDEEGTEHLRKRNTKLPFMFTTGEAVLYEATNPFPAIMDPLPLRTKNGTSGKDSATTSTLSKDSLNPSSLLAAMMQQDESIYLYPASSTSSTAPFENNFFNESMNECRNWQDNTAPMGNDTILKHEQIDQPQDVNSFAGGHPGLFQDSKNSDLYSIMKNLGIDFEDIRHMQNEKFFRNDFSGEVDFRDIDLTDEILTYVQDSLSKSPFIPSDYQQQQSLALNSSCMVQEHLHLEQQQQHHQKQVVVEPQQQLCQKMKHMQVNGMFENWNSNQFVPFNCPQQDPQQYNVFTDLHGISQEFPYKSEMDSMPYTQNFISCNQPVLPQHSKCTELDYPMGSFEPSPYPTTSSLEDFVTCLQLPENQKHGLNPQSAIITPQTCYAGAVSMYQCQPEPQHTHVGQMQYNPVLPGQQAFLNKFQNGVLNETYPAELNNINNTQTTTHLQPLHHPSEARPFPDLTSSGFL

O=NN1CCCC1
not listed: [19] | [20]
inactive: all other assays above

CC(C)OC(=O)Nc1ccccc1
not listed: [10] | [12] | [13] | [14]
inactive: all other assays above

CC(C)N1C(=O)c2ccccc2NS1(=O)=O
not listed: [8] | [13] | [14] | [17]
inactive: all other assays above

CCCCN(CC)C(=O)SCCC
not listed: [8]
inactive: all other assays above

CCN(CC)c1ccccc1
not listed: [10] | [12] | [15]
inactive: all other assays above

CC1C=[C-]C=C1.[C-]#[O+].[C-]#[O+].[C-]#[O+].[Mn]
not listed: [15] | [20]
inactive: all other assays above

COC(=O)c1ccccc1C(=O)OC
not listed: [10] | [12] | [20]
inactive: all other assays above

CCOP(OCC)OCC
not listed: [10] | [12] | [16] | [17] | [19]
inactive: all other assays above

Cc1cc(Cl)ccc1O
not listed: [15] | [19]
inactive: all other assays above
